From PubChem BioAssay AID1645860 (Buhrlage Lab, Dana-Farber Cancer Institute and Novartis …, 2021)
In all, about 47,000 compounds went through this assay and about 2,500 (5.3%) were called active. This is one part of a sample in which actives are shown more often than they occur. A number with no mark means an inactive call. Rule as the data show it: active = inhibition above about 30%; inactive = the rest.

Each compound was assayed against Ubiquitin carboxyl-terminal hydrolase 30 (Homo sapiens) (UniProt Q70CQ3) (assay: inhibitors of human USP30 deubiquitinase (AID 1645860)). Details: purified USP30, Ub-rhodamine cleavage fluorescence; at 25 µM; stronger effect = higher value.
Ubiquitin carboxyl-terminal hydrolase 30 (Homo sapiens), sequence (Q70CQ3 whole entry, looked up): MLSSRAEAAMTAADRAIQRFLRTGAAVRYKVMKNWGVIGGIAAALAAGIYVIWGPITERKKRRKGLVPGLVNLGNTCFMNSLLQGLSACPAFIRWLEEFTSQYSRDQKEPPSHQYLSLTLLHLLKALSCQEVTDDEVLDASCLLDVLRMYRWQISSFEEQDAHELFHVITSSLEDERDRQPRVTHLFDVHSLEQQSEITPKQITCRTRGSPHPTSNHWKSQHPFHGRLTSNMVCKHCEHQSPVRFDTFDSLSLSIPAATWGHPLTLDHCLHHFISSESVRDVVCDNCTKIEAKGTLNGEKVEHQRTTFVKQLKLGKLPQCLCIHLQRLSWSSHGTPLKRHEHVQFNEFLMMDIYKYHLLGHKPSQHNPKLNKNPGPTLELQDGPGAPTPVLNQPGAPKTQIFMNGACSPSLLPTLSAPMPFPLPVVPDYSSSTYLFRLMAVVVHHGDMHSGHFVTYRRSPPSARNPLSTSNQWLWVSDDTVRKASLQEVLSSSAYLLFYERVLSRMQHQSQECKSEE

Compared with `COc1cc(NC(=O)C2CCCCC2)c(OC)cc1NC(=O)CCC(=O)N1CCCCC1`, `O=C(C1CCCCC1)N1CCCC(c2ccnc3ncnn23)C1` (stereo not drawn) is higher in inhibition: -281% for the first, 21.7% for the second.

Going from `Cc1ccc(CS(=O)(=O)N2CCC(C(=O)N3CCC(C)CC3)CC2)cc1` to `Cc1ccc(N(C)C(=O)C2CCC(=O)N2S(=O)(=O)c2ccccc2)cc1` (stereo not drawn), the inhibition rises from 9.43% to 20.6%.

First: Cc1nc(-c2ccc(C)c(S(=O)(=O)NC3CCCC3)c2)cs1
Second: Cc1ccccc1CNS(=O)(=O)c1c[nH]c2ncccc12
The inhibition of the first is higher: -1.27% for the first, -1.83% for the second.

Going from `Cc1cncc(C(=O)N[C@@H]2CC[C@H]3Oc4ccccc4N[C@H]3[C@@H]2O)c1` to `Cc1c(C(=O)O)[nH]c2ccccc12`, the inhibition falls from 6.67% to -68.1%.

Going from `Cc1cc(=O)oc2c(C)c(OC(C)C(=O)NCc3ccncc3)ccc12` (stereo not drawn) to `COc1ccc(NC(=O)CSc2cn(Cc3ccccc3C)c3ccccc23)c(OC)c1`, the inhibition rises from 6.63% to 8.78%.

Going from `Cc1c(OCc2ccccc2)noc1C1CCN(CC(N)=O)CC1` to `COCCCNC(=O)[C@H](Cc1ccccc1)NC(=O)N1CCn2c1nc1ccccc12`, the inhibition falls from 6.2% to 1.89%.

First: Cc1cnc(N2CCC3(CC(=O)N(c4cccnc4)C3)C2)nc1 (stereo not drawn)
Second: O=C(Nc1cnc(N2CCCC2)nc1)c1ccco1
The inhibition of the first is lower: -20.9% for the first, -2.69% for the second.

Compared with `COc1cccc(-c2nnc(-c3ccc(-n4ccnc4)nc3)o2)c1`, `COc1ccc(NC(=O)Cc2noc(-c3cccc(OC)c3)n2)cc1` is lower in inhibition: -12.7% for the first, -26.6% for the second.

Going from `O=C(NCCc1ccccc1)c1ccc2c(=O)nc3c(-c4ccccc4F)n[nH]n3c2c1` to `COc1ccc(CCNC(=O)c2ccc3ccccc3c2)cc1OC`, the inhibition falls from -10.3% to -12.8%.

Compared with `COCCn1c(=O)[nH]c2cc(C(=O)NCCNc3ccc([N+](=O)[O-])cc3C#N)ccc2c1=O`, `COCCn1cnc2c(-c3ccccc3)cn(CC(=O)NCc3ccccc3)c2c1=O` is lower in inhibition: -7.15% for the first, -28.3% for the second.

First: COc1cccc(Nc2nc(N3CCCCC3)nc3c2cnn3C)c1
Second: COc1ccccc1Nc1nc(-c2cnc(N3CCCC3)nc2C)cc(=O)[nH]1
The inhibition of the first is lower: -24.2% for the first, 23.2% for the second.

First: CC(NC(=O)c1nc2n(n1)-c1ccccc1S(=O)(=O)N2)c1cc2ccccc2o1 (stereo not drawn)
Second: CC(C)[C@H](NC(=O)N1CCn2c1nc1ccccc12)C(=O)NCCc1ccccc1
The inhibition of the first is higher: 0.0682% for the first, -9.82% for the second.

Going from `COCCn1cnc2nnc3ccc(C(=O)NC(C)C)cc3c21` to `COC(=O)c1ccc(NC(=O)CSc2nnc(C(C)Oc3ccccc3)n2C)cc1` (stereo not drawn), the inhibition rises from -9.87% to 25.4%.

First: CC(C)c1noc2ncc(-c3nnc(C4CC4)o3)cc12
Second: Cc1cc(C)nc(N(C(=O)C2CC2)c2ccc(OC(F)(F)F)cc2)n1
The inhibition of the first is higher: -9.16% for the first, -22.9% for the second.

Going from `COc1ccc2ncc(S(=O)(=O)c3ccccc3)c(N3CCOCC3)c2c1` to `COc1ccc2ncc(S(=O)(=O)c3ccccc3)c(N3CCN(c4cccc(C)c4C)CC3)c2c1`, the inhibition rises from -25.7% to -1.48%.

Going from `COCC(=O)N1CCCCCC1C1CCN(c2nn3cc(C)nc3s2)CC1` (stereo not drawn) to `CC(C)(C)CC(=O)N1CCN(c2ccc(N3CCCC3)nn2)CC1`, the inhibition falls from 16.4% to -15.1%.

Going from `COC(=O)c1ccc(C2c3[nH]c4ccccc4c3C[C@H]3C(=O)N(CC4CCCO4)CC(=O)N23)cc1` (stereo partly drawn) to `COc1ccc(S(=O)(=O)N(C(=O)c2ccccc2)c2ccc3oc4c(c3c2)CCCC4)cc1`, the inhibition rises from -26.4% to -10.1%.

First: CCOc1ccc(S(=O)(=O)N2CCCCC2)cc1NC(=O)c1ccc(C#N)cc1
Second: COc1ccccc1OCC(=O)Nc1cc(C(F)(F)F)ccc1N1CCCCC1
The inhibition of the first is higher: 11.5% for the first, -1.33% for the second.

Compared with `CCn1nnc2c1C(COC)CN(C(=O)CC1=CCCCC1)C2` (stereo not drawn), `CN1[C@@H](CCC(=O)N2CCc3ccccc32)CNC(=O)[C@@H]2[C@H]1CCN2Cc1ncc[nH]1` is higher in inhibition: -64.1% for the first, -9.99% for the second.

Compared with `CCN(C(=O)c1nc(-c2cccc(F)c2)n2c1CCCCC2)c1ccccc1`, `O=S(=O)(c1ccccc1)N1CCC(n2cnnc2-c2ccccc2)CC1` is higher in inhibition: -10.9% for the first, -0.303% for the second.

Compared with `C=C(NC(=O)C(=C)NC(=O)c1csc(C2=N[C@@H]3c4csc(n4)[C@H]4NC(=O)c5csc(n5)[C@H]([C@](C)(O)[C@@H](C)O)NC(=O)C5CSC(=N5)/C(=C/C)NC(=O)C([C@@H](C)O)NC(=O)c5csc(n5)[C@]3(CC2)NC(=O)[C@H](C)NC(=O)C(=C)NC(=O)[C@H](C)NC(=O)C([C@@H](C)CC)NC2C=Cc3c(C(C)O)cc(nc3[C@H]2O)C(=O)OC4C)n1)C(N)=O` (stereo partly drawn), `Cc1cc(O)c(=O)cc2c1C[C@H]1CC(C)(C)/C=C/C[C@@]3(C)Oc4cc(=O)c(O)cc(C)c4C[C@@H]3C[C@H](O)[C@]1(C)O2` is lower in inhibition: -88.3% for the first, -161% for the second.

Compound `CCC(=O)c1ccc(OCC(=O)Nc2ccc3c(c2)CCC3)cc1` has an inhibition of -0.468%.

`Cc1nc(-c2ccc(C)c(S(=O)(=O)NCc3ccccc3Cl)c2)cs1` was tested, and the inhibition was 34.4% (active).
In the case of `C[C@@H]1O[C@@H](OC2[C@H](Oc3cc(O)c4c(c3)OC(c3ccc(O)cc3)CC4=O)O[C@H](CO)[C@@H](O)[C@@H]2O)[C@H](O)[C@H](O)[C@H]1O` (stereo partly drawn), the inhibition is reported as 33% (active).
`COc1ccc(-c2cc(=O)oc3c(C)c(OCc4ccccc4F)ccc23)cc1` was tested, and the inhibition was 44% (active).
`O=C(NCCc1ccccc1)c1ccc2c(=O)n(Cc3ccco3)c(=O)n(Cc3cccc([N+](=O)[O-])c3)c2c1` was tested, and the inhibition was 66.4% (active).
For `CSCC[C@H](NC(=O)N1CCn2c1nc1ccccc12)C(=O)NCc1ccc2c(c1)OCO2`, the inhibition was 43.3% (active).
With `COc1ccc(CCNC(=O)CSc2cn(CCNC(=O)c3ccccc3C)c3ccccc23)cc1OC` the inhibition was 36.5% (active).
For `COc1ccc2ncc(S(=O)(=O)c3ccccc3)c(Nc3ccc(F)cc3)c2c1`, the inhibition was 38.4% (active).
`O=C(Nc1cc(C(F)(F)F)ccc1-n1cnc2ccccc21)c1ccc(S(=O)(=O)N2CCCCC2)cc1` was tested, and the inhibition was 32.6% (active).
`Cc1nnc(OCC(=O)Nc2ccc(OC(F)(F)F)cc2)c2ccccc12` was tested, and the inhibition was 64.8% (active).
With `O=C(COc1ccc2oc3c(c2c1)CCCC3)Nc1ccccn1` the inhibition was 48.3% (active).
